Compound activity (PubChem)
Gli-Sufu block – Gli-Sufu pathway antagonists, primary screen, luciferase luminescence, Sufu-KO-LIGHT cells, uHTS | 340,000 compounds, 0.74% hits | Sufu-KO-LIGHT fibroblasts, Gli luciferase reporter luminescence | AID 588413, 2011 | inhibition, % at 5 µM;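 active = inhibition above about 55%, limit read from the data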
LRH-1 inv ag – LRH-1 (NR5A2) inverse agonists, primary screen, cell-based, luminescence, HEK293T, StAR-luciferase reporter. LRH-1 transfected, 24 h. inhibition, % at 3.6 µM. 360,000 compounds, 0.13% hits;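 active = inhibition above the mean inhibition of all tested compounds plus 3 SD, cut at about 73% in these data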
SRC1 inh – SRC1 coactivator transcriptional activity inhibitors, primary screen, cell-based, luminescence; inhibition, % at 3.6 µM; Nuclear receptor coactivator 1 (Homo sapiens), Q15788; HEK293 GAL4-SRC1 luciferase reporter; AID 588354, 2011; 360,000 compounds, 0.12% hits;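 active = inhibition above the campaign mean plus 3 SD, with each screening campaign given its own cutoff, cut at about 60% in these data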
NCOA3 inh – SRC3 coactivator transcriptional activity inhibitors, primary screen, cell-based, luminescence; Nuclear receptor coactivator 3 (Homo sapiens), Q9Y6Q9; HEK293 GAL4-SRC3 luciferase reporter; inhibition, % at 3.6 µM; 360,000 compounds, 0.17% hits;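 active = inhibition above a per-campaign cutoff, the mean of all compounds plus 3 SD, cut at about 60% in these data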;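 note: higher means less SRC3-driven luciferase light from the GAL4 reporter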
SRC2 inh – inhibition of GAL4-SRC2 driven luciferase reporter, primary screen, SRC2 inhibitor project, cell-based, luminescence | Nuclear receptor coactivator 2 (Homo sapiens), Q15596 | HEK293 GAL4-SRC2 luciferase reporter | inhibition, % at 9 µM | 370,000 compounds, 0.17% hits | AID 651957, 2012;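 active = inhibition above the mean inhibition of all tested compounds plus 3 SD, set per campaign, cut at about 52% in these data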
COUP-TFII inh – NR2F2 transcriptional activity inhibitors, primary screen, cell-based, luciferase reporter, HEK293T, luminescence; 370,000 compounds, 0.7% hits; inhibition, % at 8.6 µM; AID 686940, 2013; HEK293T NGFI-A luciferase reporter;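 active = inhibition above a per-plate cutoff, mean inhibition of test wells between control levels plus 3 SD, cut at about 38% in these data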;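 note: cells cotransfected with COUP-TFII expression vector driving the NGFI-A reporter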
Target sequence (P24468 whole entry, looked up): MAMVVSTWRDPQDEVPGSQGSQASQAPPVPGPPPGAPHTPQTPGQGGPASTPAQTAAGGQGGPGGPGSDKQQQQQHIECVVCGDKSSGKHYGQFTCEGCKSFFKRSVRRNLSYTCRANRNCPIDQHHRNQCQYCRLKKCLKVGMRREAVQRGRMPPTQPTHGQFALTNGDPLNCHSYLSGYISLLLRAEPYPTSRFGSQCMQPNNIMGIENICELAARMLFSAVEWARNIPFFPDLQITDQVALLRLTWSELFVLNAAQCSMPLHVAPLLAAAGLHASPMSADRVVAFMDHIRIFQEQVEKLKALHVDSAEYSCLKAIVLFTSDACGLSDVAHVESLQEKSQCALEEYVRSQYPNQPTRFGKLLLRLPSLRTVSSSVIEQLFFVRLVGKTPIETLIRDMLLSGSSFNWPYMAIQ
Gli antag conf – Gli-SUFU pathway antagonists, confirmation, single concentration, luciferase luminescence, Sufu-KO-LIGHT cells; shares compounds with Gli-Sufu block; Gli luciferase reporter; inhibition, % at 5 µM; 2,500 compounds, 40% hits; AID 602428, 2012;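 active = mean inhibition at 5 µM reaching about 45%, limit read from the data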
Gli cytotox – cytotoxicity in Sufu-KO-LIGHT cells, confirmation, cytotoxicity control for Gli-SUFU antagonist project, cell-based, ATP luminescence, single concentration; shares compounds with Gli-Sufu block; cytotoxicity, % at 5 µM; 2,500 compounds, 32% hits;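 active = mean cytotoxicity at 5 µM above about 25%, limit read from the data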;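 note: cells exposed to compound overnight for roughly 16 to 18 hours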
Wnt3a counter – Wnt3a reporter signal inhibition, confirmation, counter-screen for Gli-SUFU antagonist project, Wnt-LIGHT cells, luminescence, single concentration. shares compounds with Gli-Sufu block. Wnt3a-driven luciferase reporter. inhibition, % at 6.25 µM. 2,500 compounds, 20% hits;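 active = mean inhibition above about 25%, limit read from the data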
Hits are given with their value; n = inactive; x = no result given. The list is not random: actives were taken first. Their share in the collection is about 1.3%.

SMILES | Gli-Sufu block | LRH-1 inv ag | SRC1 inh | NCOA3 inh | SRC2 inh | COUP-TFII inh | Gli antag conf | Gli cytotox | Wnt3a counter
CCOC(=O)C1(CCOc2ccccc2)CCN(Cc2cccc(OC)c2OC)CC1 | 55.7 | n | n | n | n | n | n | n | n
COc1ccc2[nH]c3c(NCCCOC(C)C)ncnc3c2c1 | n | n | n | n | n | n | x | x | x
COc1ccc(C(=O)N/N=C(\c2ccccc2)c2ccccn2)cc1 | 74 | n | n | n | n | n | 51 | n | 38
O=C(NNC(=O)c1ccccc1-c1ccccc1C(=O)O)c1ccccc1 | n | n | n | n | n | n | x | x | x
CCCN1CCCCC(NC(=O)COCc2ccccc2)C1=O (stereo not drawn) | x | x | x | x | n | n | x | x | x
Cc1ccccc1C1CCC2(CC1)CCN(CC[C@@H](O)c1ccccc1)C2=O (stereo partly drawn) | x | x | x | x | x | n | x | x | x
CCCc1nnc(NC(=O)CCC(=O)NCc2ccccc2Cl)s1 | 55 | n | n | n | n | n | n | n | n
CN1/C(=C\C=N\NC(=O)c2ccc(O)cc2)C(C)(C)c2ccccc21 | 76 | n | n | n | n | n | 65 | 25 | n
CSCCC(NC(=O)c1ccco1)C(=O)N1CC(C)OC(C)C1 (stereo not drawn) | 58 | n | n | n | n | n | n | n | n
COc1ccc(CNC(=O)c2sc3nc(C)c(Cl)c(C)c3c2N)cc1 | x | x | x | x | n | n | x | x | x
Cc1ccc(C)c(N2CCN(C(=O)c3ccc(CSc4nc5ccncc5[nH]4)cc3)CC2)c1 | n | n | n | n | n | n | x | x | x
COCCn1c(C)cc(C2=NNC(=Nc3ccccc3)SC2)c1C | n | n | n | n | n | n | n | 40 | n
CCOC(=O)C1=C(C)NC(C)=C(C(=O)OCC)C1C | n | n | n | n | n | n | n | n | n
Cc1ccc(CNC(=O)CN(c2ccc(C)cc2)S(=O)(=O)c2c(C)n[nH]c2C)cc1 | 57 | n | n | n | n | n | n | n | 37
Cc1nn(CCC(=O)NNC(=O)NCc2ccccc2)c(C)c1[N+](=O)[O-] | x | x | x | x | n | n | x | x | x
CCCCNc1nc2c(c(=O)n(C)c(=O)n2C)n1CCC | n | n | n | n | n | n | x | x | x
CCC(C)[C@H]1CN=C(N)N1CCc1cccc2ccccc12 (stereo partly drawn) | 62 | n | n | n | n | n | 66 | n | n
O=C(O)CCCNC(=O)CCCNC(=O)C(c1ccccc1)c1ccccc1 | n | n | n | n | n | n | n | n | n
C[C@H]1CN(S(=O)(=O)C(C)(C)C)[C@H](CCO)/C1=C\CCO | x | x | x | x | n | n | x | x | x
COc1ccccc1N(C)S(=O)(=O)c1ccc(C(=O)NCc2ccccc2CN2CCCC2)cc1 | n | n | n | n | n | n | n | n | n
Cc1cc(N2CCCCC2)nc(NCc2ccccc2)n1 | n | n | n | n | n | n | n | n | n
Cc1ccccc1CNC1CCC12CCC(c1ccccc1)CC2 (stereo not drawn) | x | x | x | x | x | n | x | x | x
CCCCCCCCCCOC(=O)C[N+](C)(C)C/C=C(/C)Cl | 63.4 | n | n | n | n | n | 69.5 | 26.6 | 35.2
COc1ccc(C2=NOC(C(=O)NCc3ccccc3)C2)cc1 (stereo not drawn) | 55.4 | n | n | n | x | x | n | 53.9 | n
CN(C)c1ccc(C=C2C=Cc3ccccc32)cc1 | n | n | n | n | n | n | x | x | x
SMILES | Gli-Sufu block | LRH-1 inv ag | SRC1 inh | NCOA3 inh | SRC2 inh | COUP-TFII inh | Gli antag conf | Gli cytotox | Wnt3a counter
O=C(NNC(=O)c1cc([N+](=O)[O-])ccc1Cl)c1cccnc1 | n | n | n | n | n | n | n | n | n
O=C(N[C@@H]1C/C=C\C[C@H](CC(=O)N(CCO)Cc2ccccc2)C(=O)NC[C@@H](c2ccccc2)OC1=O)OCC1c2ccccc2-c2ccccc21 | 67 | n | n | n | n | n | 65 | 26 | n
NC(=O)CC(NC(=O)c1ccc(Br)cc1)c1ccc(N2CCCCCC2)c([N+](=O)[O-])c1 (stereo not drawn) | 60.9 | n | n | n | n | n | n | n | n
Nc1[nH]c(=O)ncc1-c1ccc([N+](=O)[O-])cc1 | x | x | x | x | n | n | x | x | x
CCN(Cc1ccccc1)Cc1ccc(OCc2ccccc2)cc1 | 59 | n | n | n | n | n | n | n | n
COc1ccc(N/C=C(\C#N)S(=O)(=O)c2ccc(Cl)cc2)c(OC)c1 | 65.0 | n | n | n | n | n | n | n | n
COc1ccc(-c2nnc(SCC(=O)NN=C/C=C\c3ccco3)n2-c2ccc(OC)cc2)cc1 | x | x | x | x | n | n | x | x | x
Cc1ccccc1N1C(=O)C(Cl)=C(N2CCCCCC2)C1=O | n | n | n | n | n | n | x | x | x
CC(C)Oc1cccc(-c2csc(N3CCC(C(N)=O)CC3)n2)c1 | x | x | x | x | x | n | x | x | x
COc1ccc(C(=O)Nc2ccccc2N2CCN(C(=O)C(C)C)CC2)cc1Cl | n | n | n | n | n | n | x | x | x
Cc1cc(C(C)(C)C)ccc1OCCn1ccnc1 | 55 | n | n | n | n | n | n | n | n
CCOC(=O)C1(CCOc2ccccc2)CCN(Cc2cc(OC)c3c(c2)OCO3)CC1 | n | n | n | n | n | n | n | n | n
CCCN(CCC)CCCNC(=O)c1cc2cc3ccc(OC)cc3nc2o1 | n | n | n | n | n | n | x | x | x
O=C(/C=C/c1ccc(S(=O)(=O)N2CCOCC2)cc1)NCc1ccccc1Cl | n | n | n | n | n | n | x | x | x
CCCn1c(N)c(C(=O)CSc2nnc(-c3ccoc3C)n2C)c(=O)n(C)c1=O | 76.0 | n | n | n | n | n | n | n | n
CCOc1ccccc1NC(=O)COC(=O)c1c(CC)noc1C | 67 | n | n | n | n | n | n | n | n
